Laboratory results taken from PubChem BioAssay AID1159580 (chemical genetic matrix, 2015).
About 2,000 (36%) of roughly 5,500 compounds were called active. Another 18% or so got no clear call; they are omitted. Rule as the data show it: active = normalized growth mostly below about 0.91 (no sharp cut-off); inconclusive = no clear call, values can overlap the other calls; inactive = mostly above about 0.92. Some of the results follow.

Experiment: chemical genetic growth profiling, strain panel (AID 1159580);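 also: tested at 20 µM; growth read once vehicle control cultures reached saturation at 30 °C; 1 = growth at the plate median or of vehicle wells; lower values mean less growth of the strain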
Details: S. cerevisiae deletion strains, growth OD
[1] = locus YAL040C, strain CLN3, stronger effect = lower value
[2] = locus YCL061C, strain MRC1 (second series), stronger effect = lower value
[3] = locus YDR150W, strain NUM1, stronger effect = lower value
[4] = locus YDR363W, strain ESC2, stronger effect = lower value
[5] = locus YER002W, strain NOP16, stronger effect = lower value
[6] = locus YMR307W, strain GAS1, stronger effect = lower value
[7] = locus YNL175C, strain NOP13, stronger effect = lower value
[8] = locus YNL197C, strain WHI3, stronger effect = lower value
[9] = locus YNL224C, strain SQS1, stronger effect = lower value
[10] = locus YOR083W, strain WHI5 (second series), stronger effect = lower value
[11] = locus YPL055C, strain LGE1, stronger effect = lower value

Measured: normalized growth

COC(=O)[C@@H](N)Cc1ccc(O)c(O)c1
inactive: [1] 1.03 | [2] 0.971 | [3] 0.958 | [4] 1 | [5] 1 | [6] 0.995 | [7] 1 | [8] 0.984 | [9] 1 | [10] 0.993 | [11] 0.971 | locus YPL241C, strain CIN2, stronger effect = lower value 1.01

N[C@H](CO)C(=O)O
inactive: locus YAL013W, strain DEP1, stronger effect = lower value 1.03 | [1] 1.01 | [2] 1 | [3] 1 | [4] 1.03 | [5] 0.986 | locus YJR075W, strain HOC1, stronger effect = lower value 1.01 | [6] 1 | locus YNL128W, strain TEP1, stronger effect = lower value 0.999 | [7] 0.995 | [8] 0.999 | [9] 0.997 | locus YNL322C, strain KRE1, stronger effect = lower value 1 | [10] 0.996 | [11] 1.02
